We go through 68 sequences from the supplement of paper PMC3724861.

The full list was thinned out, with hits kept by preference. The true hit rate is not given. Unmarked numbers belong to inactive results.

For this test, the system named is T1, Caupolican (Caup) homeodomain DNA-binding domain.
T1 sequence: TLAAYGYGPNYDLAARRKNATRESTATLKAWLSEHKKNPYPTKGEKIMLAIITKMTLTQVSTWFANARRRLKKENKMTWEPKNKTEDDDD
Nature of the test: PBM E-score (8-mer, recovered from the published 9-mer minima) (E-score (dimensionless, -0.5 to 0.5)); Drosophila protein; higher = stronger relative binding preference, active = 0.31 or more. How it is done: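 Protein binding microarray (PBM): in vitro transcribed/translated Caupolican (Caup) homeodomain DNA-binding domain (residues 214-303) applied at 100 nM to a universal 8-mer PBM array (Agilent AMADID 015681). The 8-mer enrichment score (E-score, range -0.5 to 0.5) was computed, and each 9-mer score is the minimum E-score of its two constituent 8-mers. The E-score is the same for a 9-mer and its reverse complement; 0.31 is the stated binding threshold.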
As for CTATACAG, the “PBM E-score” value is 0.0968.

Turning to CAGTGTAA, the “PBM E-score” value was 0.218.

Regarding AACACGGA, the “PBM E-score” value is 0.31.

As for ATGTTGCC, the “PBM E-score” value is 0.121.

On to ACTAGATG, for which the “PBM E-score” value is 0.121.

GAGGTACC: the “PBM E-score” value is -0.137.

For ACAAGCAA, the “PBM E-score” value is 0.341 (active).

With CAATAGCC, the “PBM E-score” value was 0.0422.

Take CACATGCA: the “PBM E-score” value is 0.166.

In the case of GTAGTACA, the “PBM E-score” value was 0.346 (active).

As to TACATGAA, the “PBM E-score” value was 0.383 (active).

As to CAAGTACA, the “PBM E-score” value was 0.342 (active).

Turning to GCATGCGC, the “PBM E-score” value was -0.104.

For ATGTATTG, the “PBM E-score” value is 0.344 (active).

Consider TGCAGTAA, for which the “PBM E-score” value was 0.0534.

As to CAAGTAAG, the “PBM E-score” value was 0.0621.

On to AACAAGAT, for which the “PBM E-score” value was 0.334 (active).

Consider AATGTTGA, for which the “PBM E-score” value was 0.17.

Take CCAACACA: the “PBM E-score” value was 0.17.

Consider GAACATTA, for which the “PBM E-score” value was 0.219.

For GTGACCGA, the “PBM E-score” value is -0.0686.

Turning to GCTCCTCA, the “PBM E-score” value was -0.234.

With GGGATTGA, the “PBM E-score” value is -0.0471.

Regarding TAGAAATA, the “PBM E-score” value is 0.1.

Turning to CTGACAAA, the “PBM E-score” value was 0.132.

For GAACTACC, the “PBM E-score” value is 0.0628.

In the case of AGAGCCTA, the “PBM E-score” value is -0.0924.

Consider ACAAGAAG, for which the “PBM E-score” value is 0.183.

Turning to GATGTCGA, the “PBM E-score” value was 0.217.

For the sequence AAATGCAA, the “PBM E-score” value was 0.0939.

With ATAGACAT, the “PBM E-score” value is 0.321 (active).

On to AGCTTGTC, for which the “PBM E-score” value was 0.261.

Turning to CCTTGTCC, the “PBM E-score” value was 0.171.

With AAGTAACA, the “PBM E-score” value is 0.306.

As for GAGTAGTA, the “PBM E-score” value was 0.0893.

For CATGTATA, the “PBM E-score” value is 0.418 (active).

With CGTACTGC, the “PBM E-score” value is -0.0592.

Regarding AGTACGTG, the “PBM E-score” value was 0.0988.

As to CTACATAA, the “PBM E-score” value was 0.22.

In the case of CTATAACA, the “PBM E-score” value was 0.257.

Regarding CCAGCCGG, the “PBM E-score” value was -0.247.

In the case of AATGTAAT, the “PBM E-score” value is 0.303.

On to AGATGGTG, for which the “PBM E-score” value was -0.0838.

In the case of GCCTGTAC, the “PBM E-score” value is 0.164.

Turning to TCGTGTAA, the “PBM E-score” value is 0.363 (active).

As for GCGATACA, the “PBM E-score” value is 0.217.

Turning to ATACGATA, the “PBM E-score” value was 0.186.

As for GTCAACAC, the “PBM E-score” value is 0.175.

Turning to CAATACAC, the “PBM E-score” value is 0.271.

For the sequence CGTGAACC, the “PBM E-score” value is -0.0185.

For the sequence ACCCAAGC, the “PBM E-score” value is -0.122.

Consider AGGTTACA, for which the “PBM E-score” value is 0.191.

On to GATGTTAC, for which the “PBM E-score” value was 0.295.

For ACAAGGTC, the “PBM E-score” value was 0.298.

In the case of CACTACAC, the “PBM E-score” value is 0.206.

Consider GCAACAAA, for which the “PBM E-score” value was 0.15.

As to AAATGTAG, the “PBM E-score” value is 0.0799.

Regarding CCGTTTTC, the “PBM E-score” value was -0.0987.

ATCAGCTC: the “PBM E-score” value was 0.00528.

For the sequence GTTGAGTA, the “PBM E-score” value is 0.128.

ACGTGTCT: the “PBM E-score” value was 0.244.

On to AAGTACAA, for which the “PBM E-score” value was 0.327 (active).

On to GATAATCA, for which the “PBM E-score” value was 0.0651.

As to AGCGACAT, the “PBM E-score” value was 0.325 (active).

Consider AAGTATCC, for which the “PBM E-score” value is -0.0551.

In the case of CGTCGTTC, the “PBM E-score” value is 0.0474.

CCACAACA: the “PBM E-score” value is 0.142.

ATGTACCA: the “PBM E-score” value was 0.36 (active).
